SW480 rereplic: inducers of DNA re-replication in SW480 colon cancer cells; SW480 DNA re-replication, Hoechst DNA content imaging, 48 h; Potency, µM (top dose mostly 46.1 µM), usual class: activators; 340,000 compounds, 1.8% hits; AID 624297; also: nearly all actives have a fitted effect of over 55% in size
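Per well, 250 cells were exposed to pinned compound for 48 hr. Nuclear DNA was visualised with Hoechst (40 min, 37 C) and total object intensity recorded by fluorescence scanning.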
MCF10A rerep: DNA re-replication induction in MCF 10a cells; 350,000 compounds, 2.9% hits; MCF 10A DNA re-replication, Hoechst nuclear intensity, 48 h; Potency, µM (highest dose often 46.1 µM), hits mostly activators; also: nearly all actives have a fitted effect of over 50% in size
ELG1 DNA repair: inhibitors of ELG1-dependent DNA repair in HEK293T cells. HEK293T ELG1-luciferase reporter, luminescence, 16 h; DNA damage induced by 5-fluorouridine. Potency, µM (highest dose often 46.1 µM), actives largely listed as inhibitors. 330,000 compounds, 2.3% hits; also: nearly all actives have a fitted effect of over 55% in size
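Overnight (16 hr) co-exposure of 2,000 cells/well to 5-fluorouridine and compound at 37 °C preceded detection. Luciferase was quantified via ONE-Glo luminescence; loss of signal denotes inhibition.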
Gal4-VP16 FLuc: inhibits Gal4-VP16 luciferase reporter, ROR gamma counter-screen. Potency, µM (top dose mostly 53.6 µM), actives largely listed as inhibitors. 310,000 compounds, 3.5% hits. Drosophila S2 Gal4-VP16 UAS-luciferase, luminescence, 20 h;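 also: Gal4-VP16 expression switched on by copper sulfate through the metallothionein promoter; nearly all actives have a fitted effect of over 50% in size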
RORg inh: inhibitors of mouse ROR gamma transcriptional activity. P51450. Drosophila S2 Gal4-RORgamma UAS-luciferase reporter, 20 h. Potency, µM (top dose mostly 53.6 µM), most hits filed as inhibitors. 310,000 compounds, 5.4% hits. AID 2551; also: nearly all actives have a fitted effect of over 60% in size
Target sequence (P51450 whole entry, looked up, the tested form may be a part): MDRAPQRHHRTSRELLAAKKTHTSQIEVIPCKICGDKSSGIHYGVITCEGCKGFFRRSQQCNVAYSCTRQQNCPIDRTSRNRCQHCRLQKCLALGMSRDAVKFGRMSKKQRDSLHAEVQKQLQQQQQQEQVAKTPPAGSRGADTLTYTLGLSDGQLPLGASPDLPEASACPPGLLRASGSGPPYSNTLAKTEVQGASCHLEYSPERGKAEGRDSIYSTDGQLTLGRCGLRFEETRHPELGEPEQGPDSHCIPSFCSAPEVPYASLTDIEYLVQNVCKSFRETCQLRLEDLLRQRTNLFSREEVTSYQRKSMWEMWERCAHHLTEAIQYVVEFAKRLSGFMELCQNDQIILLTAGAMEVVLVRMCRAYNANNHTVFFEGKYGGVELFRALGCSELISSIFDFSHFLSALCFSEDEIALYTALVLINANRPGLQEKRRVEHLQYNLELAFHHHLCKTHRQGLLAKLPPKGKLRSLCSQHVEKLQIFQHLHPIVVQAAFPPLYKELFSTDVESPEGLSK
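Drosophila Schneider cells stably carrying a metallothionein-driven Gal4 DBD–ROR gamma fusion and a UAS-Photinus luciferase reporter were exposed to compound for 1 hr, then induced with copper sulfate (700 uM final) for 20 hr at ambient temperature before luminescence reading.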
A number is an active result; - = inactive; ? = inconclusive; . = not tested or not shown; ! = a repeat was not active; [ ] = dose if it differs, or a comment. Compounds with a hit are over-represented: about 10% of the library has one in this group of screens. Calls follow the shape of the dose curve; as a rule, active = well fitted curve in the direction sought with a large enough effect; inconclusive = small, poorly fitted or top-dose-only effect, or another doubt; inactive = no such curve, though single readings can be large; an effect the other way counts as inactive or inconclusive.

SMILES | SW480 rereplic | MCF10A rerep | ELG1 DNA repair | Gal4-VP16 FLuc | RORg inh
COc1cc(C2=NOC(C(=O)NCc3ccco3)C2)cc(OC)c1OC (stereo not given) | ? | ? | - | - | ?
N=c1c(C(=O)NCc2ccco2)cc2c(=O)n3ccccc3nc2n1CCc1ccccc1 | 13µM | 8.2µM | - | - | -
C/C(=N/NS(=O)(=O)c1cc(C)ccc1C)c1ccncc1 | ? | - | - | - | -
N=c1oc2ccccc2cc1C(=O)Nc1ccccc1 | - | - | ? | ? | ?
Cc1nc([N+](=O)[O-])c(Br)n1CC(=O)c1ccc(Cl)cc1 | ? | 14.6µM | - | ? | 10µM
COc1ccc(C)cc1CN(C)c1ccc(S(=O)(=O)N2CCN(C)CC2)cn1 | ? | ? | - | . | .
CN1C[C@H]2CON(C)[C@H]2C[C@H]1c1cccc(-c2ccccc2)c1 | -[9.22 µM] | - | . | . | .
O=C(c1cc(COc2ccc3ncccc3c2)on1)N1CCC[C@H]1CO | - | - | - | 5.01µM | ?
Cc1noc(C)c1CSCC(=O)OCC(=O)Nc1sccc1C#N | - | - | - | - | -
COc1ccc(/C=N/NC(=O)c2cccnc2)cc1CSc1ccccn1 | 13µM | 13µM | ? | - | -
Cc1ccc(-c2ccc(C(=O)O)[nH]2)cc1 | - | - | ? | - | -
COc1ccc2[nH]c3c(=O)n(N)c(C)nc3c2c1 | . | - | - | - | ?
CC1=Nc2cc(C(=O)NCCCOC(C)C)ccc2Sc2ccccc21 | ? | 7.31µM | ? | -[10 µM] | -
COCc1ccc(C(=O)N2CCCC(N3CCN(c4ccc(F)cc4)CC3)C2)o1 (stereo not given) | - | - | - | - | -
Cc1ccc(NCC(=O)N/N=C/c2ccc(-c3cccc(C(F)(F)F)c3)o2)cc1 | ? | - | - | ? | ?
Cc1occc1-c1nnc(SCC(=O)Nc2nc(-c3ccccc3)cs2)o1 | ? | 18µM | ? | - | ?
COc1ccc(-c2sc3cc(OC)c(OC)cc3c2-c2ccc(O)cc2)cc1 | 21µM | ? | ? | . | .
COC(=O)c1ccccc1NC(=S)N(Cc1ccc2c(c1)OCO2)Cc1cc2cc(C)ccc2[nH]c1=O | - | - | 6.5µM | - | -
COc1ccc(C(=O)NNC(=O)C(=O)/C=C(\O)c2ccc(C)cc2)cc1 | ? | - | - | ? | 13µM
Cc1ccc(N2CCN(c3ccc(NC(=O)CCC(=O)O)cc3)CC2)cc1 | - | - | - | - | -
O=C(Nc1cccc(Cl)c1)Nc1ccnc(-c2cccnc2)n1 | - | - | ? | -[10 µM] | -
COc1ccc(OCC(=O)NC(=S)Nc2ccc3c4c(cccc24)CC3)cc1 | - | - | - | ? | ?
O=C(O)C1CC=CCC1C(=O)N1CCN(c2nc(-c3ccccc3)c3ccccc3n2)CC1 (stereo not given) | ? | 9.2µM | - | - | -
CC1(C)c2[nH]c3ccccc3c2C[C@H]2C(=O)N(Cc3ccccc3)C(=O)N21 | - | ? | . | . | .
CC1CN(S(=O)(=O)c2cccc(C(=O)N(Cc3nnc(-c4ccccc4Cl)o3)C3CC3)c2)CC(C)O1 (stereo not given) | - | - | 5.8µM | . | .
SMILES | SW480 rereplic | MCF10A rerep | ELG1 DNA repair | Gal4-VP16 FLuc | RORg inh
Cc1nc(C)c(C(=O)NCc2ccc(Cl)cc2)o1 | - | - | - | ? | -
CCn1c(SCC(=O)N2CCCc3ccccc32)nc2ccccc2c1=O | - | 23.1µM | ? | - | -
O=C(COC(=O)c1ccc(Cl)c(S(=O)(=O)N2CCCCC2)c1)NCc1ccco1 | - | - | - | - | -
CCCCOc1ccc(C(=O)N/N=C/c2ccc(OCCN3CCCCC3)c(OC)c2)cc1 | ? | ? | - | ? | ?
CCC(c1nnc(SCC(=O)N(C)c2ccccc2)n1Cc1ccccc1)N(C)C (stereo not given) | - | - | . | . | .
COc1cc2c(c(OC)c1OC)-c1ccc(OC)c(=O)cc1C(NC(=O)c1ccccc1)CC2 (stereo not given) | 0.0206µM | ? | . | . | .
COc1ccc(NS(=O)(=O)c2cc(N/C(=N\S(=O)(=O)c3ccccc3)c3ccc(F)cc3)ccc2Cl)cc1 | ? | 13µM | ? | - | ?
C/C(=N\NC(=O)Cc1ccc(Cl)cc1)c1ccccc1O | 15µM | - | - | 0.32µM | 0.28µM
CCc1ccccc1NC(=S)/N=C(\N)Nc1nc(C)c2cc(C)ccc2n1 | 20.6µM | ? | 20.6µM | 3.16µM | 2.82µM
Oc1ccc(CNc2ccccc2F)c2cccnc12 | ? | ? | ? | ? | 10µM
O=C(NCc1nc2ccccc2[nH]1)C1=C[C@@H](c2ccccc2)C[C@@H](OCc2ccc(CO)cc2)O1 | - | - | - | - | ?
Cn1nc(-c2ccc(OCC(=O)Nc3cccnc3)cc2)c2ccccc2c1=O | - | ? | ? | 16µM | 1.8µM
CNC(C)C#Cc1ccc2oc3cccc(OC)c3c(=O)c2c1 (stereo not given) | - | - | ? | - | ?
Cn1cccc1/C=N\NC(=O)C1COc2ccc(C(C)(C)C)cc2O1 (stereo not given) | - | - | - | ? | ?
Cc1c(C(=O)NCc2ccc3c(c2)OCO3)oc2ccc(S(=O)(=O)N3CCCC3)cc12 | - | - | 7.3µM | - | -
C[C@@H](NC(=O)c1nc[nH]c1C(=O)N1CCc2ccccc2C1)c1ccccc1 | - | ? | - | . | .
CC(C)NC(=O)N(C)C[C@H]1Oc2c(NC(=O)Nc3ccc(C(F)(F)F)cc3)cccc2C(=O)N([C@H](C)CO)C[C@@H]1C | -[9.22 µM] | - | - | . | .
CCC1N=C(SC)NC(C)=C1C(=O)c1ccccc1 (stereo not given) | - | - | - | - | -
CCN(CC)c1ccc(-c2sc(Nc3ccccc3)n[n+]2-c2ccc(F)cc2)cc1 | - | - | ? | - | 10µM
COc1ccc(C(=O)NNC(=S)NC2CCCCC2)cc1OC | - | - | - | ? | 7.9µM
COc1ccc(CNc2ncnc3sccc23)cc1OC | - | - | ? | 11.2µM | ?
Cc1ccc(/C=N/NC(=O)C(C)Oc2cccc3ccccc23)o1 (stereo not given) | - | - | - | ? | 16µM
CCN(CC)c1ccc(/C=N/OCC(=O)N2CCCc3ccccc32)cc1 | - | 16.4µM | - | - | ?
CC(=O)O[C@@H]1[C@@]2(C)O[C@H]2CC[C@]23O[C@H]2[C@H](OC3=O)C2=C(C)C(=O)O[C@@]21O | ? | ? | - | ? | ?
O=C(O)c1ccc(NC(C(=O)c2ccccc2)c2ccccc2)cc1 (stereo not given) | - | - | . | . | .
CCCCNc1c(-c2ccc(OC)c(SC(C)CC)c2)nc2cc(C)ccn12 (stereo not given) | ? | 21µM | ? | . | .
CCN=C1S/C(=C\c2cc(OCC)c(O)cc2Br)C(=O)N1CC | ? | 18µM | 18µM | - | ?
C=C(C)CNC(=S)N/N=C/c1ccc([N+](=O)[O-])cc1 | - | ? | - | 4.5µM | 1.1µM
